Experimental findings from PubChem BioAssay (NCATS) are described below.

Each structure is given as a SMILES string. Records with an inconclusive call do not appear. Where a call stands in place of a potency, no number is given. Where a structure was tested more than once in an assay, its records may differ in their call. Active and inactive are the calls of the source. The call rests on the fitted dose curve; in most records, active means well fitted inhibition curve with a large enough effect; inconclusive means small, poorly fitted or top-dose-only effect; inactive means no such curve, though single readings can be large or run the other way.
Potency means the concentration at half of the fitted maximal effect.

Sequence of M-phase phosphoprotein 8 (Homo sapiens) (Q99549 whole entry, looked up): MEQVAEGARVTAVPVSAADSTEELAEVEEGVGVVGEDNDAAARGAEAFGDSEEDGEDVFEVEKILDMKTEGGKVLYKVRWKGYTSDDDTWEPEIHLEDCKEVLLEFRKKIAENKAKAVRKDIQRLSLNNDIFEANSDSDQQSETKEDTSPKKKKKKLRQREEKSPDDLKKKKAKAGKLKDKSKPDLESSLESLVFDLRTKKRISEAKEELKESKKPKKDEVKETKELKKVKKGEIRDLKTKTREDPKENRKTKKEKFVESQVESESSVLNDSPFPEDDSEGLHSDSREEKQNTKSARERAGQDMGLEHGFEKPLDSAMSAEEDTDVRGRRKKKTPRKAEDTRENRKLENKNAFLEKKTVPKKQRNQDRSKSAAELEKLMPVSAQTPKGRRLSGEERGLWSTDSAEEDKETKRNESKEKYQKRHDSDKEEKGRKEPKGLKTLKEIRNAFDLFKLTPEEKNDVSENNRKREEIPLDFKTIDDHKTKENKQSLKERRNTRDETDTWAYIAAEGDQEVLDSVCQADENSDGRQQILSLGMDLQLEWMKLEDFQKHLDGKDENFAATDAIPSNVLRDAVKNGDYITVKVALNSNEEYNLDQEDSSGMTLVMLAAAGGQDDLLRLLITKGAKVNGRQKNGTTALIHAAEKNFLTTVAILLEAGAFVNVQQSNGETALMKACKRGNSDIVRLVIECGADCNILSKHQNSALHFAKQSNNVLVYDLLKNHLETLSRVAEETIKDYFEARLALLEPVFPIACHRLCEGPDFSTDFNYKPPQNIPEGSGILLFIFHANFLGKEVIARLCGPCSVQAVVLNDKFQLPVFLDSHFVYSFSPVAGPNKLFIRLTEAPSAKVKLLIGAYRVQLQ

The experiment concerns the target M-phase phosphoprotein 8 (Homo sapiens) (UniProt Q99549). Description: qHTS Validation Assay for Inhibitors for MPP8 Chromodomain Interactions with Methylated Histone Tails (AID 488949). Further: nearly all actives have a fitted effect of over 55% in size. On activity change, negative = inhibition: top concentration of the series differs between compounds. The conditions noted are these: AlphaScreen MPP8 binding to H3K9me3 peptide; series mostly up to 57.1 µM; activity change, negative = inhibition: at the top concentration. The source says:
As our understanding of epigenetics expands, it is becoming clear that players in this field are potential targets for drug development. This area of epigenetic therapy has established applications for the treatment of cancer and neurological diseases. We have been involved in this field for a number of years and have performed high-throughput screens to identify the first small molecule inhibitors of protein methyltransferases. These methyltransferases target multiple substrates, and thus regulate many arms of an epigenetic pathway. The methylation of different substrates often generates docking sites for effector proteins that harbor binding domains (chromo, tudor, PHD, MBT and ANK repeats). It has been proposed that the binding sites generated for different proteins by these post-translational modifcations mediate downstream effects on chromatin. Consistent with this theory, di- and tri-methylation of histone H3K9 facilitates the binding of heterochromatin protein HP1. The HP1 protein harbors a chromodomain that is responsible for the methyl-dependent interaction between HP1 and lysine 9 of histone H3. HP1 was first described in flies as a heterochromatin associated protein that can regulate gene silencing. It harbors a chromodomain that binds H3K9me3. In addition, it harbors a chromoshadow domain that interacts with a large number of proteins that are involved in heterochromatin formation and gene repression. There are three highly related HP1 isoforms. All three variants are associated with pericentric heterochromatin and it is not clear whether they have specific or redundant functions. MPP8 is also involved in the repression of gene in euchromatic regions (unpublished data) and like HP1 its chromodomain binds H3K9me3. MPP8 harbors an ankyrin repeat region that is likely involved in binding and recruiting interacting proteins with transcriptional repressive function, much like the chromoshadow domain of HP1 does. We hypothesize that by inhibiting specific protein-protein interactions we will be able to develop compounds that block a single arm of an epigenetic pathway. The specificity attained by blocking a single protein-protein interaction will be far greater than that attained by blocking the enzyme that regulates one of many interactions. Low-affinity protein-protein interactions (Kd in the single- to double-digit micromolar range) such as those discussed here have been very difficult to assay by traditional techniques such as fluorescence polarization or fluorescence resonance energy transfer. We have developed a sensitive chemiluminescence-based assay (Quinn, et al. 2009), which serves as the starting point for this project. The following is a validation assay to identify lead compounds that can block methyl-dependent protein-protein interactions (specifically MPP8), which can be used as probes to analyze these methyl-driven interactions and perhaps even developed into targeted epigenetic therapies. Assay Provider: Mark T. Bedford, MD Anderson Screening Center PI: Austin, C.P. Screening Center: NIH Chemical Genomics Center [NCGC]
To each well, 2 uL of MPP8 protein (final 50 nM) and 1 uL biotinylated histone peptide trimethylated at Lys9 [b-H3(1-18)K9me3] (final 50 nM) was added in 1x PBS buffer, pH 7.4, containing 0.01% Tween-20 using a nanoliter dispenser. Formation of a protein-peptide complex proceeded at room temperature for 30 min. A Kalypsys pin-tool was employed to transfer 23 nL of library compound solution in DMSO to each well. Aurintricarboxylic acid (ATA) was used as an intraplate control with a 12-point titration in duplicate. Following a 30 min incubation of the protein-peptide complex with compounds at room temperature, a mixture of 40 ug/mL each streptavidin-coated donor and nickel chelate acceptor AlphaScreen beads (final 10 ug/mL) was added in a 1 uL dispense for a final volume of 4 uL. Plates were incubated protected from the light for 30 min at room temperature. […]
On the technique in general: qHTS replaces the single test concentration by a dilution series.
Consider `C[C@@H]1O[C@@H](O[C@H]2C[C@@H](O)[C@]3(CO)[C@H]4[C@H](O)C[C@]5(C)[C@@H](C6=CC(=O)OC6)CC[C@]5(O)[C@@H]4CC[C@]3(O)C2)[C@H](O)[C@H](O)[C@H]1O`, for which the Potency entry is “inactive”.

Consider `Cc1cccc(C)c1NC(=O)CN1CCCC1=O`, for which the “activity change, negative = inhibition” value was 1.86% (inactive). The same measure, in the same setting: then `CN(C)CCC=C1c2ccccc2CCc2ccccc21`, with 16.5% (inactive). With `CC(O)(CS(=O)(=O)c1ccc(F)cc1)C(=O)Nc1ccc(C#N)c(C(F)(F)F)c1` (stereo not given), the “activity change, negative = inhibition” value was 17.2% (inactive). With `O=c1c(O)c(-c2ccc(O)c(O)c2)oc2cc(O)cc(O)c12`, the Potency was 39.8 µM (active) and inactive. In the case of `NCC(O)c1ccc(O)cc1` (stereo not given), the “activity change, negative = inhibition” value is -3.75% [at 114 µM] (inactive). Take `Cc1ccc(S(=O)(=O)N[C@@H](CCCCN)C(=O)CCl)cc1`: the Potency entry is “inactive”. As to `NN=C(N)N`, the Potency entry is “inactive”.

As for `CC(COc1ccccc1)N(CCCl)Cc1ccccc1` (stereo not given), the Potency result is “inactive”. Take `O=C1NCN(c2ccccc2)C12CCN(CC1COc3ccccc3O1)CC2` (stereo not given): the “activity change, negative = inhibition” value is -2.5% (inactive). For the compound `Cc1ncc(CNC(=O)N(CCCl)N=O)c(N)n1`, the Potency entry is “inactive”.

With `Cc1cccc(C)c1NC1=NCCCS1`, the Potency entry was “inactive”. On the same count and under the same terms, then `Cc1cc2c(C(C)C)c(O)c(O)c(C=O)c2c(O)c1-c1c(C)cc2c(C(C)C)c(O)c(O)c(C=O)c2c1O`, with 15 µM (active); and `c1ccc(C2CC2)c(OCC2=NCCN2)c1`, with “inactive”. On the same count and under the same terms, then `CCC1(C2=NCCN2)Cc2ccccc2O1` (stereo not given), with “inactive”. Same read-out and setting: then `CCn1cc(C(=O)O)c(=O)c2ccc(C)nc21`, with “inactive”. As to `CC(CCc1ccccc1)NC(C)C(O)c1ccc(O)cc1` (stereo not given), the Potency entry is “inactive”.

As to `CC[C@@H](CO)NC(=O)[C@@H]1C=C2c3cccc4c3c(cn4C)C[C@H]2N(C)C1`, the “activity change, negative = inhibition” value was 9.05% (inactive).

With `NCC1(CC(=O)O)CCCCC1`, the Potency result was “inactive”. As for `CC(C)=CCOc1c2occc2cc2ccc(=O)oc12`, the “activity change, negative = inhibition” value was 6.2% (inactive). Regarding `Fc1ccc(C(OCCN2CCN(CCCc3ccccc3)CC2)c2ccc(F)cc2)cc1`, the Potency is 15.8 µM (active). The same measure, in the same setting: with `CC(=O)[C@H]1CC[C@H]2[C@@H]3CC[C@H]4C[C@H](O)CC[C@]4(C)[C@H]3C(=O)C[C@]12C` the entry was “inactive”.

As to `Clc1cccc(N2CCNCC2)c1`, the “activity change, negative = inhibition” value was -0.42% [at 114 µM] (inactive). `C=C(C)[C@H]1Cc2c(ccc3c2O[C@@H]2COc4cc(OC)c(OC)cc4[C@@H]2C3=O)O1`: the “activity change, negative = inhibition” value is -18.5% [at 114 µM] (inactive).

Turning to `CN1C[C@H](CNC(=O)OCc2ccccc2)C[C@@H]2c3cccc4c3c(cn4C)C[C@H]21`, the “activity change, negative = inhibition” value was -14% (inactive). For `O=c1[nH]c2ccccc2n1C1CCN(CCCC(c2ccc(F)cc2)c2ccc(F)cc2)CC1`, the Potency was 22.4 µM (active). With `CCC1C(=O)OCC1Cc1cncn1C` (stereo not given), the Potency entry was “inactive”.

As to `CCCN1CCC[C@@H]2Cc3nc(N)ncc3C[C@H]21`, the Potency entry was “inactive”.

Consider `O=c1[nH]c2ccccc2n1CCCN1CCC(n2c(=O)[nH]c3cc(Cl)ccc32)CC1`, for which the “activity change, negative = inhibition” value was 0.336% (inactive). As for `CC[N+](CC)(CC)CC`, the Potency entry was “inactive”. As to `CC(C)C(=O)Nc1ccc([N+](=O)[O-])c(C(F)(F)F)c1`, the Potency result was “inactive”. Still for that read-out and setting: then `CNCC(O)c1ccc(O)cc1` (stereo not given), with “inactive”. For `CC(=O)[C@H]1CC[C@H]2[C@@H]3CC[C@H]4C[C@](C)(O)CC[C@]4(C)[C@H]3CC[C@]12C`, the “activity change, negative = inhibition” value was -2.03% (inactive).

With `COc1ccccc1N1CCNCC1`, the Potency entry was “inactive”. With `COc1ccc(C(CN(C)C)C2(O)CCCCC2)cc1` (stereo not given), the “activity change, negative = inhibition” value is 2.63% (inactive). For `Nc1ccncc1`, the Potency entry was “inactive”. Same read-out and setting: with `CCCC(C)(COC(N)=O)COC(=O)NC(C)C` (stereo not given) the entry was “inactive”; with `COc1ccc(Cc2nccc3cc(OC)c(OC)cc23)cc1OC`, “inactive”; with `NCC(CC(=O)O)c1ccc(Cl)cc1` (stereo not given), “inactive”.

For `CCCN1CCC[C@@H]2Cc3[nH]ncc3C[C@H]21`, the Potency entry is “inactive”.
